# ZTA DNA inh = blocks Epstein-Barr virus ZTA, an EBNA-1 counter-screen | P03206 | ZTA-DNA binding, fluorescence polarization | inhibition, % at 11 µM | 0.15% of 320,000 active; in the data active = inhibition above about 33%
# Target sequence (P03206 whole entry, looked up): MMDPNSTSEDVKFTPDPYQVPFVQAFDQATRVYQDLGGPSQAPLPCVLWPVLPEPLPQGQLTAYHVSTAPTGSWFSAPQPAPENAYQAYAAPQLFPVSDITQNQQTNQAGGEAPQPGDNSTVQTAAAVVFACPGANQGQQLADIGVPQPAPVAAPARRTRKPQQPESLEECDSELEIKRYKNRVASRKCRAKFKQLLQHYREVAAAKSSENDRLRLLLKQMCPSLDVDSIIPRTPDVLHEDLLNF
# EBNA-1 inhibitor = blocks EBNA-1 binding to DNA | inhibition, % at 14.8 µM | AID 1950 | 0.34% of 300,000 active | EBNA-1 DNA binding, fluorescence polarization; in the data active = inhibition above about 28%
# PAFAH2 inh = PAFAH2 (human) inhibition | Q99487 | recombinant PAFAH2, FP-rhodamine activity probe, fluorescence polarization | inhibition, % at 3.39 µM | 0.99% of 340,000 active;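 active = inhibition above the mean over all tested compounds plus 3 SD, cut at about 30% in these data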;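 also: inhibitors block probe labeling of enzyme so polarization drops; 0% = enzyme with DMSO and 100% = wells lacking PAFAH2 protein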
# rCAG binder = r(CAG) repeat RNA binding; inhibition, % at 3 µM; TO-PRO-1 dye displacement fluorescence; 1.3% of 370,000 active;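 active = inhibition above the plate cutoff, the mean of all test compounds on that plate plus 3 SD, cut at about 35% in these data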;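 also: 0% = DMSO alone and 100% = 100 µM mitoxantrone as full dye displacement; higher means more dye released from RNA so lower well fluorescence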
# PAFAH1B3 FP inh = PAFAH1B3 (human) inhibition | inhibition, % at 3.39 µM | 0.28% of 340,000 active | recombinant PAFAH1B3, FP-rhodamine probe, fluorescence polarization | Q15102;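 active = inhibition above the screen-wide average of all tested compounds plus 3 SD, cut at about 25% in these data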;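 also: 0% = enzyme with DMSO only and 100% = wells lacking PAFAH1B3 protein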
# Target sequence (Q15102 whole entry, looked up): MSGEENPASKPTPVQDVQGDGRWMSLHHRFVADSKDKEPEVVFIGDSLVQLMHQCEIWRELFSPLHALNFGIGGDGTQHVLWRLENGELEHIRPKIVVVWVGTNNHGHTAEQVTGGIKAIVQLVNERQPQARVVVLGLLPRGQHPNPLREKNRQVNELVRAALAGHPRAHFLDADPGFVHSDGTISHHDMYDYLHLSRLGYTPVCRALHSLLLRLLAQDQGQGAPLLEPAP
# PAFAH1B2 FP inh = blocks human PAF acetylhydrolase 1b catalytic subunit 2. P68402. recombinant PAFAH1B2, FP-rhodamine activity probe, fluorescence polarization. inhibition, % at 3.39 µM. 1.2% of 340,000 active. AID 492953;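 active = inhibition above the mean of all tested compounds plus 3 SD, cut at about 24% in these data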;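 also: 0% = enzyme with DMSO and 100% = wells lacking PAFAH1B2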
# Target sequence (P68402 whole entry, looked up): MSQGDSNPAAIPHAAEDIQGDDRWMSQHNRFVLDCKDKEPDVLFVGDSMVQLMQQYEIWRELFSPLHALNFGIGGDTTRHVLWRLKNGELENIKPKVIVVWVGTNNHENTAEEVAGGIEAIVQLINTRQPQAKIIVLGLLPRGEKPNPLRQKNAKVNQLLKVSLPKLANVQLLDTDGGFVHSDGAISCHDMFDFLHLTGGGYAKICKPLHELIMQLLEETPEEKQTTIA
# PAFAH2 confirm = PAFAH2 (human) inhibition, confirmed; shares compounds with PAFAH2 inh; recombinant PAFAH2, FP-rhodamine activity probe, fluorescence polarization; inhibition, % at 3.39 µM; 65% of 2,300 active; AID 493030;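 active = mean inhibition over three repeats above a set limit taken from the earlier primary screen, cut at about 30% in these data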;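 also: inhibitor blocks binding of rhodamine activity probe so polarization falls; 0% = enzyme with DMSO and 100% = wells lacking PAFAH2 protein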
# rCAG bind conf = r(CAG) RNA repeat binding, confirmation | shares compounds with rCAG binder | TO-PRO-1 dye displacement fluorescence | inhibition, % at 3 µM | 70% of 4,300 active | AID 652065;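 active = inhibition above a per-plate cutoff, the mean inhibition of sample wells plus 3 SD, cut at about 35% in these data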;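 also: loss of TO-PRO-1 fluorescence as compound displaces dye from 1x1 AA loop RNA; 0% = DMSO only wells and 100% = 100 µM mitoxantrone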
# dCAG dye counter = counter-screen for rCAG RNA binders: DNA CAG dye complex inhibitors; shares compounds with rCAG binder; d(CAG) DNA oligo TO-PRO-1 dye displacement, fluorescence; inhibition, % at 3 µM; 94% of 4,300 active; AID 652068;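 active = inhibition above its plate's cutoff, the mean test-well inhibition plus 3 SD, cut at about 4.8% in these data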;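 also: 0% = DNA dye mix with DMSO and 100% = 100 µM mitoxantrone; hits displace the dye from DNA and so lower well fluorescence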
# dCAG dye DR = counter-screen for rCAG binders: inhibitors of DNA CAG TO-PRO-1 complex; shares compounds with rCAG binder; DNA CAG/GTC duplex TO-PRO-1 dye displacement fluorescence; IC50, µM; 20% of 250 active; in the data active = IC50 below about 10 µM
# Starred values were filed as active, the others as inactive; x = no result shown. In the library only some 2.9% were active in any assay of this set; here they are far more common.
SMILES,ZTA DNA inh,EBNA-1 inhibitor,PAFAH2 inh,rCAG binder,PAFAH1B3 FP inh,PAFAH1B2 FP inh,PAFAH2 confirm,others
CC1(C)CC(=O)C=C(N=CC2=C(O)CC(C)(C)CC2=O)C1,17.1,1.9,33.4*,-3.0,-3.8,2.1,7.4,
N#C/C(C(=O)NCc1ccccc1)=C1/SC(Cc2ccc(Cl)cc2)C(=O)N1c1ccccc1 (stereo not drawn),1.1,20.3,-4.2,5.7,4.6,7.8,x,
CCOC(=O)[C@]12CCCCC/C=C\1N(CCc1ccc(Cl)cc1)C(=O)[C@H]2CC(=O)N1CCN(C(=O)C2CC2)CC1,x,x,x,1.2,x,x,x,
CC(C)c1ccc(NC(=O)CSc2nc3ccsc3c(=O)n2Cc2ccc(C(=O)O)cc2)cc1,2.4,-9.1,8.7,32.9,5.3,0.9,x,
CCOC(=O)C1=CCC(c2ccccc2)N(S(=O)(=O)c2ccc(C)cc2)[C@H]1CC (stereo partly drawn),x,x,x,3.6,x,x,x,
O=C(COC(=O)/C=C/c1ccc(S(=O)(=O)N2CCOCC2)cc1)Nc1ccc(F)c(F)c1F,x,x,33.4*,3.5,3.4,3.6,34.1*,
CCCc1c(C(=O)NNc2ccc(C)cc2)cnn1-c1ccccc1,2.6,4.8,33.1*,-7.0,-1.1,4.0,13.9,
Cc1nn(-c2ccccc2)c(C)c1NC(=O)COC(=O)c1ccc(NC(=O)CC#N)cc1,1.3,-6.8,32.8*,13.5,-2.3,-4.9,23.8,
Cc1ccc2sc(NNC(=O)c3cc(-c4cccs4)nc4ccccc34)nc2c1C,4.3,1.6,x,18.9,x,x,x,
CCCC[C@@H]1CC2=C(C(=O)OC(C)(C)O2)[C@@H](c2ccc(Cl)cc2)O1,x,x,x,-1.8,x,x,x,
Nn1c(SCC(=O)N2CCOCC2)nnc1-c1n[nH]c2c1CCC2,x,x,x,0.6,x,x,x,
Cc1cc(NC(=O)c2ccc(NS(=O)(=O)c3ccccc3F)cc2)no1,x,x,x,7.4,x,x,x,
CCOc1ccccc1N(C)C(=O)CCS(=O)(=O)c1ccc2c(c1)NC(=O)C(C)S2 (stereo not drawn),-5.1,1.1,-7.1,-4.0,0.3,2.3,x,
CCc1ccc(C#CC2=CC(=O)CC(C)(C)C2)cc1,x,x,x,2.6,x,x,x,
CCCCOC(=O)c1ccc(NC(=O)COC(=O)c2ccc3ncsc3c2)cc1,12.3,x,61.1*,4.5,-0.4,-3.8,63.4*,
O=C(O)CCC(=O)Nc1ccc(C(=O)OCC(=O)c2ccc(Cl)cc2Cl)cc1,6.7,-3.5,61.7*,27.2,0.3,8.2,51.1*,
Cc1ccc(S(=O)(=O)N(C)C)cc1NC(=O)COC(=O)CC1CCCC1,2.7,-1.0,32.2*,3.6,3.9,3.3,27.1,
COc1cccc(NC(=O)Nc2nnc(COCCO)s2)c1,x,x,x,8.2,x,x,x,
Cc1ccc2[nH]c3c(c2c1)CCC3=O,-2.0,-0.2,-3.5,2.4,4.1,5.8,x,
C[C@H](NC(=O)C1CC(=O)N(c2ccc(F)cc2)C1)C(=O)N1CCCCC1 (stereo partly drawn),-0.2,-22.0,30.4*,-4.0,-1.0,1.7,5.3,
OCC(CCc1c[nH]c2ccccc12)c1c[nH]c2ccccc12 (stereo not drawn),x,x,x,6.4,x,x,x,
Oc1ccc(/C=N/N=C/c2ccc(O)c(O)c2)cc1O,8.1,3.2,54.0*,1.1,-2.8,-0.4,13.7,
NS(=O)(=O)c1cccc(NC(=O)c2ccccc2NS(=O)(=O)c2ccc(F)cc2)c1,-22.5,1.8,41.5*,38.0*,-1.3,4.8,46.7*,rCAG bind conf=38.0*;dCAG dye counter=12.0*
CCOC(=O)[C@]12CCCC=C1N(Cc1ccccc1)C(=O)[C@H](CC(=O)NCc1cccc(C(F)(F)F)c1)C2,x,x,x,1.4,x,x,x,
COc1cccc(-c2nnc(SCC(=O)OC(C)C)n2-c2ccc(Cl)cc2)c1,x,x,x,2.5,x,x,x,
SMILES,ZTA DNA inh,EBNA-1 inhibitor,PAFAH2 inh,rCAG binder,PAFAH1B3 FP inh,PAFAH1B2 FP inh,PAFAH2 confirm,others
CCCSC1=N/C(=C\c2ccc([N+](=O)[O-])o2)C(=O)S1,x,x,39.7*,39.7*,16.8,7.2,19.6,rCAG bind conf=47.2*;dCAG dye counter=20.2*;dCAG dye DR=>29.9
CSCCCNC(=O)Cn1nc(Cc2ccncc2)c2ccccc2c1=O,x,x,x,3.5,x,x,x,
O=C1C=CC(=O)C(CNc2ccc(C(=O)OCc3ccccc3)cc2)=C1,x,x,58.9*,30.0,15.1,8.0,37.0*,
CC(=O)N1CCN(C(=O)c2ccc(NS(=O)(=O)c3ccc(Cl)c(Cl)c3)cc2)CC1,x,x,3.7,11.0,10.7,3.7,x,
CC(/C=C1\N=C(SCc2ccccc2Cl)SC1=O)=C\c1ccccc1,7.2,-5.9,45.7*,8.0,4.6,-0.5,45.4*,
O=C(NCc1ccccc1Cl)C(=O)NCC1OCCN1S(=O)(=O)c1cccs1 (stereo not drawn),-16.3,-5.1,0.9,2.5,2.4,5.1,x,
O=C(COC(=O)c1ccccc1C(=O)c1ccccc1)NCc1ccc(F)cc1,-6.8,5.1,43.2*,-3.1,4.6,1.4,35.6*,
Cc1ccc(-c2nnc3n2N=C(c2ccc4ccccc4c2)CS3)cc1,x,x,x,9.3,x,x,x,
CCOc1c(Br)cc(C(=O)Nc2cccc(S(=O)(=O)N3CCOCC3)c2)cc1OC,x,x,x,7.2,x,x,x,
N#C/C(=C\c1ccc(O)c(O)c1)C(=O)N1CCc2ccccc21,0.2,4.6,48.7*,26.4,23.1,10.1,33.2*,
O=[N+]([O-])c1cccc(S(=O)(=O)Nc2nc3ccccc3nc2Nc2cccc(S(=O)(=O)N3CCCCC3)c2)c1,x,x,44.5*,52.3*,7.8,21.0,12.7,rCAG bind conf=94.7*;dCAG dye counter=85.6*
O=C1C(Cl)=C(N2CCCCC2)C(=O)C(Cl)=C1c1cnc(N2CCCCC2)s1,x,x,30.9*,x,9.0,9.5,10.0,
O=C(COC(=O)C1=COCCO1)NC1CCCCCCC1,-11.2,-0.7,75.5*,-5.0,8.6,2.9,73.5*,
CCCCCN1CCCCC(NC(=O)c2ccccc2C)C1=O (stereo not drawn),x,x,x,2.1,x,x,x,
CN1CCN(S(=O)(=O)c2cccc(C(=O)Nc3sccc3C(N)=O)c2)CC1,8.4,x,3.1,16.5,14.6,9.2,x,
COc1ccccc1NC(=O)COC(=O)/C=C/c1cccs1,x,x,31.1*,-0.3,8.5,4.2,22.6,

# Screens: PubChem BioAssay, The Scripps Research Institute Molecular Screening Center
